B1: design_617_b3fadc1d-0db4-4da8-8433-818493aa2ab2_2293_dldesign_0_cycle1_af2pred (protein)
chain: AEEALKLLKEAKKKAEEALKLAEKGGDPEEIKALVNEALSLATKGSAQAVKHPEIAPLGNAVLGYAVDVAERVEELLKERE
B2: design_618_d4ffd631-0ea2-432e-ba0f-bd3d6297b2a0_955_dldesign_0_cycle1_af2pred (protein)
chain: AAASEIMAKFAAGVAKNVAAVLKEDPEKGIEVGKKLAEIILAADPQAGAKLAQAFAEYVKKYAPLIPADKKAAAEAYFNALAEKGA
B3: design_617_b3fadc1d-0db4-4da8-8433-818493aa2ab2_2387_dldesign_0_cycle1_af2pred (protein)
chain: AAAAEGELLGKLIELARRASKLDPETANLILSGLGLYGVDPEAGVKKLLEAAELAKKAGHEELAKEIKELAEKLAAVSAA
B4: design_618_d4ffd631-0ea2-432e-ba0f-bd3d6297b2a0_848_dldesign_0_cycle1_af2pred (protein)
chain: MERAISLGKAAAVAGIAGSTAALKNIVKTIAKLSPEEAKKAAEVAAKEIIKAPNAKEMLKAAADAAKEVGTESGKAAAEVFEKAAKKA
B5: design_618_d4ffd631-0ea2-432e-ba0f-bd3d6297b2a0_687_dldesign_0_cycle1_af2pred (protein)
chain: AAAQQLAVQSATAFARQAIAAAQAALELAKADPSAKEEIERLLNQARASLQNALLVGQSSPEAAAIAQEAQATVEKLAAETAKAAAA
B6: design_618_d4ffd631-0ea2-432e-ba0f-bd3d6297b2a0_719_dldesign_0_cycle1_af2pred (protein)
chain: AAALAEVQEKALEAAKKASELAREARKAGDEEKAKKFEELMNTLMSAAGAAAQDLEAAKEKIDKAIKEIEELAKN
B7: design_618_d4ffd631-0ea2-432e-ba0f-bd3d6297b2a0_800_dldesign_0_cycle1_af2pred (protein)
chain: MSEAAKEVAELAEYVSKQAKEAGNEEAAKLAKEGAELAKEGAKDPSTAGEKIAEALKLYIQASQQLVAYQQA
B8: design_617_b3fadc1d-0db4-4da8-8433-818493aa2ab2_1885_dldesign_0_cycle1_af2pred (protein)
chain: AEAAKKGEEAVKKAEEAKKKAEAAAAKLPASVADPVKAAADALVASAKAHAEAGNTESAEATAEVLAGMAEGTKARADALAA
B9: design_618_d4ffd631-0ea2-432e-ba0f-bd3d6297b2a0_110_dldesign_0_cycle1_af2pred (protein)
chain: AGAAAAEEIRALVDKAIADPATAPEYTARAAEIARAADPRLAGVGQAILAAAERLAAGSPEEAARHAAQMRELTDVVVATLLG
B10: design_618_d4ffd631-0ea2-432e-ba0f-bd3d6297b2a0_165_dldesign_0_cycle1_af2pred (protein)
chain: AAAAAKVAVAAAKSMIKQAKKFLEEGEKSGDLKLVESAKKLAEQAKNLAKFAIANPATKEEGEKLEKEAEEVKKKAEEAEKKIK
B11: design_617_b3fadc1d-0db4-4da8-8433-818493aa2ab2_1817_dldesign_0_cycle1_af2pred (protein)
chain: AEEERMRAAIREIAAAAAAEVEAWAKAHPAADQAEWFAALQAAGEKAAEAMAAIDPRYAPEARALAMALGAGAVQRVKA
B12: design_617_b3fadc1d-0db4-4da8-8433-818493aa2ab2_2043_dldesign_0_cycle1_af2pred (protein)
chain: DLVEKYREEALAEAEKLVKEGVSPEEAAEILMEKAREYFAQAAKASPEVAVKLIAKAEGYALAAKEIRERL
B13: design_617_b3fadc1d-0db4-4da8-8433-818493aa2ab2_1993_dldesign_0_cycle1_af2pred (protein)
chain: PSVEEIGQALLDNLKKTLEEAVKASLEEAKGYAAQAAALYIGAHGASPEYGKQAEEIVKKAIKELEKKDPEKAKILKEAIEKAEALL
B14: design_617_b3fadc1d-0db4-4da8-8433-818493aa2ab2_1785_dldesign_0_cycle1_af2pred (protein)
chain: EAEEYYKKGKEYSAKGDELYKAGKYEEAIKYYQKAANYYSKASILLTKAGGDQEKIDEANANLAKALENLEKASRALREAREKEEK
B15: design_618_d4ffd631-0ea2-432e-ba0f-bd3d6297b2a0_776_dldesign_0_cycle1_af2pred (protein)
chain: GAEEELKKAEEMGEIAESIAKQAAKASGSKEAKELLKKAKELVKKAKENAKDKEKIKELLKELSRLAGQAAKQLIAALK
B16: design_618_d4ffd631-0ea2-432e-ba0f-bd3d6297b2a0_1177_dldesign_0_cycle1_af2pred (protein)
chain: AQATLASAQALTNAAETALKTSPEYAPLALQLAQQGIELAKQAAKEGAKEDPATAKEAKEVQKKAEEVAKQAQKILA
B17: design_617_b3fadc1d-0db4-4da8-8433-818493aa2ab2_1940_dldesign_0_cycle1_af2pred (protein)
chain: MEEYRARAEELLEKAKKAAEGENGVGDVGELAVEMAKLAAEAEKASPEAGAYARAALVEISQLAIEAAKRKAA
B18: design_618_d4ffd631-0ea2-432e-ba0f-bd3d6297b2a0_93_dldesign_0_cycle1_af2pred (protein)
chain: MEEVKALIARAAELLAAAAADPSTAGEKVTEAIRLLAEAAALDPSIAPLANEAMALATRGLVTGPEGLAAAEEATKAVLEAV
B19: design_618_d4ffd631-0ea2-432e-ba0f-bd3d6297b2a0_1320_dldesign_0_cycle1_af2pred (protein)
chain: AAAEAAAAAVRAATAAGVARVEALAAAAGDAEVAALARAEAARIREVGAVLEEIARATGPFGGEVGLKSVATVTANAEARIAEAA
B20: design_618_d4ffd631-0ea2-432e-ba0f-bd3d6297b2a0_318_dldesign_0_cycle1_af2pred (protein)
chain: MEKKEELKKKAEEAIKKLKKLKEEGASPEEINKALAEAVELAKEAAEAGDSETANRLLSEAGRLSIEALKNHAA
B21: design_618_d4ffd631-0ea2-432e-ba0f-bd3d6297b2a0_1274_dldesign_0_cycle1_af2pred (protein)
chain: MSPEEAKAQAEELAKQAKENKAKALATVADPAKAGEHIVQIAKNAAALQRIAAEVPEVAAYAKAKAREASKYLAEASTAAAAA
B22: design_618_d4ffd631-0ea2-432e-ba0f-bd3d6297b2a0_442_dldesign_0_cycle1_af2pred (protein)
chain: AAATRATADAALAELERVGEVAVTVAKSALEAGFSKETALKIGTSLVENVVTGATAAVADDPAAQARIRAAGERIKEEIRKAL
B23: design_618_d4ffd631-0ea2-432e-ba0f-bd3d6297b2a0_729_dldesign_0_cycle1_af2pred (protein)
chain: AKEEVVEQAKQVAEAALALAKQVSPEWEKKAKEALELVEKAKEGNLEEAQKVAGEVMRIAAEVLAAYTAKQA
B24: design_618_d4ffd631-0ea2-432e-ba0f-bd3d6297b2a0_1565_dldesign_0_cycle1_af2pred (protein)
chain: MEEELKKIEEVKELGKKIGEELAKKILEYAKENASLPIEEILRKMVEMTREAVEKIYKLIPSELAEIGARIVWGAGSQAMIQGVRLIG
B25: design_618_d4ffd631-0ea2-432e-ba0f-bd3d6297b2a0_1447_dldesign_0_cycle1_af2pred (protein)
chain: MQGHIDRLNRGAEAALAAAESGEITEEQARIIRNGAMIAYDAAEAYEKTTRAAELLQTTPEGREEGGKILRELAEKMLARAKELL
B26: design_618_d4ffd631-0ea2-432e-ba0f-bd3d6297b2a0_170_dldesign_0_cycle1_af2pred (protein)
chain: AAAAAAADAEAAALAKGFVEEAKKKIEALLKAGAPEEELLAEASRVAAKAIRTFAALGWNGSHAVAAVKAITEEAKKAIEKLRA
B27: design_618_d4ffd631-0ea2-432e-ba0f-bd3d6297b2a0_931_dldesign_0_cycle1_af2pred (protein)
chain: AAAAEAALARAVAVLGRAFQQAVASPDLAEADALLDAGLAEALAITAADPEAAAAVRRLAAQMRAKVRELVS
B28: design_618_d4ffd631-0ea2-432e-ba0f-bd3d6297b2a0_1624_dldesign_0_cycle1_af2pred (protein)
chain: MKAEVEALREQVSKAVNAATKAGSAAALKDGLASSQKLSEVMEEVGELVKKGNEATKKGEYEEALKYYQKAIEIATDAKAYFEKVAAA
B29: design_618_d4ffd631-0ea2-432e-ba0f-bd3d6297b2a0_220_dldesign_0_cycle1_af2pred (protein)
chain: DKEEAVKLAEEGAEVALKLADKRVGAVTAAAFRGLARSIRAAEDPEDIAKIAEVAKGMKAWAEAQLKATA
B30: design_617_b3fadc1d-0db4-4da8-8433-818493aa2ab2_2347_dldesign_0_cycle1_af2pred (protein)
chain: AAAEQAAREALQGRALEKMKEYVDKLVALAKETGSEAALEAAQQVASLFTQAIIAAQQDLAAGRAALAQGEALAKAAIAALE
B31: design_618_d4ffd631-0ea2-432e-ba0f-bd3d6297b2a0_941_dldesign_0_cycle1_af2pred (protein)
chain: SEEVKKALEEVEKLLDEAIKAAKAGDIGTAAVLLAKAAAIADKAHPEAGAVIRQGLAEAIAAAADPEKAAKVIEEAREKVKKILEA
B32: design_618_d4ffd631-0ea2-432e-ba0f-bd3d6297b2a0_1130_dldesign_0_cycle1_af2pred (protein)
chain: AEAVAKAALTSAKNLAEMAIRLAESGEKLEEAKKALEVAKAMAEQAEKLNPKYGKEAKAAVEKAEKKLKEAE
B33: design_618_d4ffd631-0ea2-432e-ba0f-bd3d6297b2a0_400_dldesign_0_cycle1_af2pred (protein)
chain: SSSLIDRLTGIALKGLSIAQGVLDKVEAGEATPEEIEEGIKAAEESEKAAKELSKLLAAQPAASEYYKKLAERAKEYKEKLKKALA
B34: design_617_b3fadc1d-0db4-4da8-8433-818493aa2ab2_2366_dldesign_0_cycle1_af2pred (protein)
chain: GLEKALKELKKVAEATAAAATAADPAMKPTADLLKKAAERAAAGDAETALANLNTILVLADSIAAVDPAAAKKLKEAAEKAIKIAR
B35: design_617_b3fadc1d-0db4-4da8-8433-818493aa2ab2_2360_dldesign_0_cycle1_af2pred (protein)
chain: AAAQAQAQQIVDQTRAAVEEARAMAEDGATAAAAAERAAAVARQASAAIPQALAASPQIAGQLAQVALDATRVEAEARRNAA
B36: design_618_d4ffd631-0ea2-432e-ba0f-bd3d6297b2a0_140_dldesign_0_cycle1_af2pred (protein)
chain: NEDLTKAGEKVVETQRTASEAARTSGDPAVAAEMNAIANAAIKALQAGVATGDYKTALETTEKLLKEAKAKLKEVK
B37: design_618_d4ffd631-0ea2-432e-ba0f-bd3d6297b2a0_1622_dldesign_0_cycle1_af2pred (protein)
chain: SKEEREKIYKEALKNLEKMGTLLLDLAAQGSAADVAAAKAAIEEAKKLIEEAKKANPEEAKKLAKEAHDILSKALAAVSKSVIA
B38: design_618_d4ffd631-0ea2-432e-ba0f-bd3d6297b2a0_472_dldesign_0_cycle1_af2pred (protein)
chain: MNEAQRIAAARGAARVAAAAAEKDPALGKAILAGAAATFADSPAALKALAATAREEAEKASPEAGAALKAAAAEVEAAAA

target: CD276, Q5ZPR3
Sequence (Q5ZPR3 whole entry): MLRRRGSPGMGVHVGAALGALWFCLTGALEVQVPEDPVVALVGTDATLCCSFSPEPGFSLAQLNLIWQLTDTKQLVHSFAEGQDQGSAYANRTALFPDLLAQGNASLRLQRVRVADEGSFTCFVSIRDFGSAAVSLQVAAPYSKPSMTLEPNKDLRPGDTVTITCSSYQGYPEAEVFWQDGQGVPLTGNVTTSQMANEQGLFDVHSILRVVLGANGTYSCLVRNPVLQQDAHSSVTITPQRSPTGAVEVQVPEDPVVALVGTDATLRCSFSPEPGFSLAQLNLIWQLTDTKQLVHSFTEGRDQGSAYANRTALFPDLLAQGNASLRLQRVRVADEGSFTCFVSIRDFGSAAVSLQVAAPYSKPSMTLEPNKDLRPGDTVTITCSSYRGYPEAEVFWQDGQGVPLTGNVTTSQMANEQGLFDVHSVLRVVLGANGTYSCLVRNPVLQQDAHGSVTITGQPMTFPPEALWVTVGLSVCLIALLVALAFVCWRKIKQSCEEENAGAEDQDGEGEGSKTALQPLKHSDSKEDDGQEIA

Binding in a display sort, inactive:
B1 not found
B2 not found
B3 not found
B4 not found
B5 not found
B6 not found
B7 not found
B8 not found
B9 not found
B10 not found
B11 not found
B12 not found
B13 not found
B14 not found
B15 not found
B16 not found
B17 not found
B18 not found
B19 not found
B20 not found
B21 not found
B22 not found
B23 not found
B24 not found
B25 not found
B26 not found
B27 not found
B28 not found
B29 not found
B30 not found
B31 not found
B32 not found
B33 not found
B34 not found
B35 not found
B36 not found
B37 not found
B38 not found

— PMC13494018
